High-throughput results (PubChem)
Mcl1 Bid PPI: Mcl-1/Bid binding inhibitors, primary screen, biochemical, TR-FRET, 1536-well; TR-FRET Mcl-1/Bid-Dy647 peptide binding; inhibition, % at 21.7 µM; hit rate 0.97% among 220,000; AID 1021, 2008;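 active = compounds that cut the binding signal by more than half at the single screening dose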;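 note: His-tagged Mcl-1 with europium anti-His antibody binding Bid BH3 peptide; 0% = Mcl-1 plus peptide wells and 100% = peptide-only wells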
Target sequence (Q07820 whole entry, looked up): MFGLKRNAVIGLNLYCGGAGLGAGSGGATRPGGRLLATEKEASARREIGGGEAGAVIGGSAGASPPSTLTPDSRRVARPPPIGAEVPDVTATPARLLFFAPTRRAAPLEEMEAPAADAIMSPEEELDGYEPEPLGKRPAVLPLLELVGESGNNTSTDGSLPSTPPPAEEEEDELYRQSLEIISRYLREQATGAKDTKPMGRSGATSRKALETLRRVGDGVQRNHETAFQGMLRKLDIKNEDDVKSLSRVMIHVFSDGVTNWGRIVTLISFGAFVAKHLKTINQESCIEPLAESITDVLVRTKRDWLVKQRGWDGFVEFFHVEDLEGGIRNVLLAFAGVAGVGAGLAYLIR
Mcl1 Noxa PPI: Mcl-1/Noxa binding inhibitors, primary screen, biochemical, TR-FRET, 1536-well. Induced myeloid leukemia cell differentiation protein Mcl-1 (Homo sapiens), Q07820. TR-FRET Mcl-1/Noxa peptide binding, 2 h. inhibition, % at 21.7 µM. hit rate 1.5% among 220,000. AID 1022, 2008;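 active = compounds that cut the protein-peptide binding signal by more than 50% relative to plate controls in a single-dose test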;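 note: His-tagged Mcl-1 with rhodamine Noxa BH3 peptide and terbium anti-His antibody; 0% = Mcl-1 plus Noxa peptide wells and 100% = peptide-only wells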
GLD-1 TGE inh: GLD-1/TGE RNA complex disruptors, primary screen, biochemical, fluorescence polarization | Female germline-specific tumor suppressor gld-1 (Caenorhabditis elegans), Q17339 | purified GLD-1 + fluorescein TGE RNA | inhibition, % at 5.96 µM | hit rate 0.44% among 320,000;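 active = percent inhibition above a per-plate cutoff, the plate mean of test compounds plus 3 SD, cut at about 30% in these data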;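 note: 0% = DMSO wells with GLD-1 and probe and 100% = wells lacking GLD-1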
BCLXL inh: inhibitors of human Bcl-xL, primary screen, biochemical, fluorescence polarization, HTS; GST-Bcl-xL / FITC-Bim BH3 peptide fluorescence polarization; Bcl-2-like protein 1 (Homo sapiens), Q07817; AID 2129, 2009; inhibition, % at 10.9 µM; hit rate 0.7% among 320,000;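 active = inhibition above the mean of all tested compounds plus 3 SD, cutoff set per campaign, cut at about 30% in these data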;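 note: 0% = DMSO wells and 100% = unlabeled Bim-BH3 peptide competitor; inhibitors lower millipolarization by displacing the labeled peptide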
Target sequence (Q07817 whole entry, looked up): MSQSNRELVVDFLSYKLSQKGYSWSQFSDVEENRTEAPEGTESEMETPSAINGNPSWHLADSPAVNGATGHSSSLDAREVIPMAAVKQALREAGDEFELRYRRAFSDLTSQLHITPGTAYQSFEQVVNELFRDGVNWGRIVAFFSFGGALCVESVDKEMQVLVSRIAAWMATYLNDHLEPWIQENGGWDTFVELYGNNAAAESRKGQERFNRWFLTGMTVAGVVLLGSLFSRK
Bim-Mcl-1: inhibitors of Bim peptide binding to Mcl-1, primary screen, biochemical, bead-based flow cytometry, multiplex. Bim peptide-Mcl-1 binding. inhibition, % at 10 µM. hit rate 0.1% among 190,000. AID 1009, 2008; in the data active = inhibition above about 40%;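 note: 0% = no compound tracer wells and 100% = peptide blocker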
MCL1-BIM inh: inhibitors of MCL1 binding to BIM-BH3, primary screen, biochemical, fluorescence polarization. inhibition, % at 10.9 µM. AID 2057, 2009. hit rate 0.68% among 320,000. GST-MCL1 / FITC-Bim-BH3 fluorescence polarization;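 active = inhibition above the mean inhibition of all tested compounds plus 3 SD, set per campaign, cut at about 40% in these data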;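 note: 0% = DMSO wells and 100% = unlabeled Bim-BH3 peptide control; higher means more loss of mP so more displacement of Bim peptide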
Bcl-xL conf: Bcl-xL inhibitors blocking Bim BH3 binding, confirmation, counter-screen for MCL1 inhibitor project, biochemical, fluorescence polarization | shares compounds with MCL1-BIM inh | inhibition, % at 10.9 µM | AID 2166, 2009 | hit rate 54% among 1,700 | GST-Bcl-xL / FITC-Bim BH3 peptide FP binding;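 active = inhibition above a cutoff equal to the mean inhibition of all tested compounds plus 3 SD, cut at about 30% in these data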;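 note: 0% = DMSO wells and 100% = unlabeled Bim BH3 control peptide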
MCL1 BIM confirm: inhibitors of MCL1 binding to BIM-BH3, confirmation, biochemical, fluorescence polarization, triplicate; GST-MCL1 / FITC-Bim-BH3 fluorescence polarization; shares compounds with MCL1-BIM inh; AID 2168, 2009; hit rate 61% among 1,700; inhibition, % at 10.9 µM;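 active = inhibition above the average of all tested compounds plus 3 SD, cut at about 40% in these data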;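 note: 0% = DMSO wells and 100% = unlabeled Bim-BH3 control peptide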
Numbers without * were called inactive; . = not tested or not shown; + = active, no number; ! = not active in a repeat. An excerpt weighted towards active compounds, which were near 2.3% of everything screened.

SMILES	Mcl1 Bid PPI	Mcl1 Noxa PPI	GLD-1 TGE inh	BCLXL inh	Bim-Mcl-1	MCL1-BIM inh	Bcl-xL conf	MCL1 BIM confirm
Cc1ccc(NC(=O)CSc2nc(=O)n(Cc3ccncc3)c3c2CCC3)c(C)c1	.	.	3	6	.	0	.	.
CCOc1cccc(NC(=O)C2CC(=O)N(C)C(=Nc3cccc(F)c3)S2)c1 (stereo unspecified)	-1	22	8	0	-5	42*	-1	1
CC/C(=N/Nc1ccc(Cl)cc1)c1cnnc(SC)n1	-15	10	6	10	-3	11	.	.
O=C(OCCN1C(=O)c2cccc3c(N4CCOCC4)ccc(c23)C1=O)c1ccc(Cl)cc1Cl	-26	-151	73*	39*	10	63*	-3	-2
CCCOc1ccc(C(=O)Nc2ccc(NC(=O)c3cccs3)cc2)cc1	.	.	-2	3	.	0	.	.
COc1cc(C[C@@H](C)[C@@H](C)Cc2ccc(O)c(OC)c2)ccc1O	.	.	11	.	.	.	.	.
CCOC(=O)N1CCc2c(sc3c2C(=O)NC(c2ccccc2)N3)C1 (stereo unspecified)	-68	19	6	28	-2	25	.	.
COc1ccc(NC(=O)C2Cc3ccccc3CN2C(=O)c2ccccc2)cn1 (stereo unspecified)	-28	1	55*	81*	-3	77*	75*	93*
CCOc1ccc(NC(=O)C(c2ccccn2)N(C(=O)CCl)c2ccc(OCC)cc2)cc1 (stereo unspecified)	-20	4	9	16	-4	6	.	.
CCc1cc(C(=O)N2CCN(S(=O)(=O)c3cc(C)ccc3C)CC2)sc1C	.	.	-2	1	.	0	.	.
CC(C)(C)c1ccc(C(=O)Nc2cccc3c(=O)[nH][nH]c(=O)c23)cc1	-42	4	46*	29	-1	43*	42*	47*
Cc1c(N)cc(N)cc1C(=O)O	-149	1	128*	145*	.	166*	67*	44*
COc1ccc(NC(=O)c2sc3nc(-c4cccnc4)ccc3c2N)cc1	52*	43	69*	108*	.	112*	113*	137*
O=C1NCC(COCc2ccccc2)O1 (stereo unspecified)	-6	7	12	26	1	54*	10	12
CCc1oc2ccccc2c1C(=O)c1cc(Br)c(O)c(Br)c1	52*!	33	3	1	-4	62*	4	12
CCCCc1nc(SCC(=O)N2CCCCC2)c2c(=O)n(C)c(=O)n(C)c2n1	.	.	1	0	.	-2	.	.
COc1ccc(S(=O)(=O)N2CCN(C(=O)C3COc4ccccc4O3)CC2)cc1 (stereo unspecified)	.	.	9	13	.	89*	16	90*
O=C1C=C(O)c2c(O)cc(O)c(O)c2C1=O	.	.	7	27	.	95*	27	97*
COCCCn1c(=NC(C)=O)c(C#N)cc2c(=O)n3cccc(C)c3nc21	-26	7	1	18	.	26	.	.
COc1ccc(N=C2NC(=O)/C(=C/C=C/c3ccccc3)S2)cc1	-19	-12	0	10	.	4	.	.
O=[N+]([O-])c1cccc(C(=S)N2CCN(c3ccc(F)cc3)CC2)c1	-14	26	20	38*	-5	51*	22	14
CC(C)Oc1ccc(CC(=O)NNC(=S)Nc2ccccc2)cc1	-143	-48	0	7	.	186*	-29	-53
COc1cc2c3nnc(-c4ccc(F)cc4)c-3cn(Cc3ccc(F)cc3)c2cc1OC	-36	-43	-11	72*	0	58*	84*	83*
CCN1CCC(NCCc2ccc(F)cc2)CC1	.	.	-3	2	.	10	.	.
CC(=O)C(c1ccccc1)C(c1ccccc1)C(C)[N+](=O)[O-] (stereo unspecified)	.	.	1	3	.	10	.	.
SMILES	Mcl1 Bid PPI	Mcl1 Noxa PPI	GLD-1 TGE inh	BCLXL inh	Bim-Mcl-1	MCL1-BIM inh	Bcl-xL conf	MCL1 BIM confirm
CC1CC(C)CN(C(=O)C(Cc2ccccc2)NC(=O)c2ccccc2)C1 (stereo unspecified)	.	.	-6	0	.	6	.	.
COc1ccc(NC(=O)COC(=O)CCOc2ccccc2C)cc1Cl	.	.	3	0	.	1	.	.
Cc1ccc(S(=O)(=O)N(C(=O)c2ccco2)c2cc3sc(=O)oc3c3ccccc23)cc1	1	11	0	14	7	44*	15	10
O=C(N=Nc1c(O)[nH]c2ccccc12)c1cc(-c2cccs2)[nH]n1	-47	46	-5	15	.	43*	12	31
Cc1ccccc1OCCOC(=O)c1cc(S(=O)(=O)N2CCCCC2)ccc1N1CCOCC1	.	.	4	1	.	-5	.	.
O=C(CCN1C(=O)C2CC=C(Cl)CC2C1=O)N1CCCCC1 (stereo unspecified)	-30	-2	58*	54*	-1	56*	56*	66*
CCOCCCn1c(=NC(=O)c2cccs2)c(C#N)cc2c(=O)n3cccc(C)c3nc21	2	21	106*	138*	.	151*	115*	142*
